Structures are written as SMILES. Values without a mark were called inactive. Calls come from the whole dose curve; as a rule, active = well fitted inhibition curve with a large enough effect; inconclusive = small, poorly fitted or top-dose-only effect; inactive = no such curve, though single readings can be large or run the other way.

A short description of the test: qHTS assay for measurement of the activity of small molecule inhibitors on Zika virus induced Caspase-3 activity in human astrocytoma cells (AID 1224859). Particulars: SNB-19 ZIKV-induced caspase-3/7, luminescence, 6 h; series mostly up to 45.7 µM; activity change, negative = inhibition: at the top concentration. Summed up: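 Caspase activation in ZIKV-infected SNB-19 cells (2 FFU/cell, 6 h) measured by Caspase-Glo 3/7 luminescence after 30 min RT; compound pre-incubated 1 h; normalised to uninfected and infected controls.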
For orientation: Quantitative high-throughput screening tests each substance at several concentrations.
`CNCC(=O)c1ccc(O)c(O)c1`: the “activity change, negative = inhibition” value is -8.89%.

Regarding `CCN[C@H](C)Cc1cccc(C(F)(F)F)c1`, the “activity change, negative = inhibition” value is 4.7% [at 92.8 µM]. Consider `C#CC(O)(C=CCl)CC` (stereo not given), for which the “activity change, negative = inhibition” value was -2.51%. With `C[C@H]1[C@@H]2Cc3ccc(O)cc3[C@@]1(C)CCN2C` the figure was -7.83% [at 231 µM]; with `C[N+]1(CCF)[C@@H]2CC[C@H]1CC(OC(=O)C(O)(c1ccccc1)c1ccccc1)C2` (stereo not given in full), -4.29%; with `COC(=O)C(Cl)C(=O)OC`, -0.661%. For the compound `CCN[C@@H](C)Cc1ccccc1`, the “activity change, negative = inhibition” value was -1.73% [at 92.8 µM]. With `CCc1cc2c(s1)-n1c(C)nnc1CN=C2c1ccccc1Cl` the figure was -6.98%; with `CN1CC[C@]23c4c5ccc(O)c4O[C@H]2[C@@H](O)CC[C@H]3[C@H]1C5`, 1.04% [at 92.8 µM].

For the compound `C[C@]12CC[C@H]3[C@@H](CCC4=CC(=O)CC[C@@H]43)[C@@H]1CC[C@@H]2OC(=O)CCC1CCCCC1`, the “activity change, negative = inhibition” value was -8.5%.

Source of the values: PubChem BioAssay (NCATS).
